Screening data as filed in PubChem.
Many of the other results were omitted from the sample, so hits are more common in it than they were.
Integrin act MD: integrin-mediated muscular dystrophy alleviation activation | 0.064% of 350,000 active | Potency, µM (titrated, usually from 38.3 µM), without a hit: at the highest dose activation, hits mostly activators | alpha7betagal myoblasts, beta-gal FDG fluorescence, 48 h | AID 624291;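 note: potency is the fitted concentration of half-maximal effect; 100% = response of the positive control SU9516; nearly all actives have a fitted effect of over 60% in size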
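Alpha7betagal+/- myoblasts (passage 13) were plated 16-24 hr, then exposed to compounds (1:260 dilution of DMSO stock) for 48 hours at 37C. After MPER lysis, β-galactosidase reporter activity was read as FDG fluorescence (ex 480/em 540) after 30 minutes.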
VP16 counter: Gal4-VP16 reporter inhibition counter-screen; Drosophila S2 Gal4-VP16 UAS-luciferase, luminescence, 20 h; Potency, µM (highest dose often 53.6 µM), for the others: at the highest dose activity, negative = inhibition, actives largely listed as inhibitors; 3.5% of 310,000 active;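 note: Gal4-VP16 expression switched on by copper sulfate through the metallothionein promoter; potency is the fitted concentration of half-maximal effect; % is set by controls: 0 for no effect and ±100 for the full control effect; nearly all actives have a fitted effect of over 50% in size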
ERG-DNA inh: ERG Ets/DNA interaction inhibition. P11308. fluorescence polarization, His-ERG Ets domain / labelled DNA. Potency, µM (highest dose often 76.9 µM), for the others: at the highest dose FP activity, negative = inhibition, actives largely listed as inhibitors. 0.028% of 370,000 active. AID 624246; active = well fitted inhibition curve with a large enough effect in the polarisation, with a control signal flat; inconclusive = small, poorly fitted or top-dose-only effect, or effect the other way, or a change in a side signal; inactive = no such curve, though single readings can be large or run the other way; the % refers to the polarisation;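 note: polarization taken with two DNA probes labelled with fluorescein and Texas red; potency is the fitted concentration of half-maximal effect; % of control where 0% means no effect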
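His-tagged ERG Ets domain (1 uM in the protein solution; 300mM KCl, 50mM Tris-HCl, 1mM EDTA, 1mM DTT, pH 7.5) received compound, then a probe mix of 5 nM fluorescein-DNA and 100nM Texas-615-DNA. Fluorescence polarization was read for both dyes.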
RORgamma inh: ROR gamma (mouse) transcription inhibition | P51450 | Drosophila S2 Gal4-RORgamma UAS-luciferase reporter, 20 h | Potency, µM (titrated, usually from 53.6 µM), for inactives: at the top dose activity change, negative = inhibition, most hits filed as inhibitors | 5.4% of 310,000 active | AID 2551; note: potency is the fitted concentration of half-maximal effect; % is set by controls: 0 for no effect and ±100 for the full control effect; nearly all actives have a fitted effect of over 60% in size
Target sequence (P51450 whole entry, looked up, the tested form may be a part): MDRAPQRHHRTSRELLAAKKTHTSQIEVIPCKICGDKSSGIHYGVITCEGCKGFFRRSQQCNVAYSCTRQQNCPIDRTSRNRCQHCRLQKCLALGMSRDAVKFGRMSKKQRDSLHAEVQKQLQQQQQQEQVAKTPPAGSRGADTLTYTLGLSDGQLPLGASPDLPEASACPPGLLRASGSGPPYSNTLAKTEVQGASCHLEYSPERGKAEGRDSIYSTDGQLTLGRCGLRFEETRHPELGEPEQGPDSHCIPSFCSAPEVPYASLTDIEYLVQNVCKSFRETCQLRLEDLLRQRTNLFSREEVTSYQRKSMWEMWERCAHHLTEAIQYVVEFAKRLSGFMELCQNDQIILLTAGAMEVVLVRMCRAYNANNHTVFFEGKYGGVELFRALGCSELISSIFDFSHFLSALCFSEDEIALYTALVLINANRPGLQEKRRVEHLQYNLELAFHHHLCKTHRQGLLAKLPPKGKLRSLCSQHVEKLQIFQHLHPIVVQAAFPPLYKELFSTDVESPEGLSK
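Read-out: Photinus luciferase luminescence; inhibitors lower reporter signal. Insect Schneider cells with Gal4-ROR gamma fusion under metallothionein promoter, UAS reporter; 700 uM final copper sulfate induction, 20 hr, ambient temperature.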
Giardia kill: kills Giardia lamblia; Giardia lamblia trophozoite viability; activity change, % at 7.66 µM, hits read low; 0.15% of 340,000 active; in the data active = activity change below about -80%; inconclusive = between about -30% and that limit;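 note: parasites exposed to compound for two days anaerobically before the ATP read; % is set by controls: 0 for no effect and ±100 for the full control effect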
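Giardia lamblia trophozoites (100 cells/well) were incubated with compounds for 48 h at 37 deg C under anaerobic conditions. Viability was read as ATP content by one-step luminescence after 15-30 min at room temperature.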
* = called active by the depositor; ? = inconclusive; . = no result given; ! = a repeat was not active; [ ] = dose if it differs, or a comment. Unless noted, calls come from the whole dose curve; as a rule, active = well fitted curve in the direction sought with a large enough effect; inconclusive = small, poorly fitted or top-dose-only effect, or another doubt; inactive = no such curve, though single readings can be large; an effect the other way counts as inactive or inconclusive.

SMILES | Integrin act MD | VP16 counter | ERG-DNA inh | RORgamma inh | Giardia kill
Cn1c(NN=O)nc2ccccc21 | -44.9% | ? | -1.5% | 0.0355µM* | 8.0
OC[C@H]1O[C@@H](n2cnc3cc(Cl)c(Cl)cc32)[C@H](O)[C@H]1O | . | 7.94µM* | . | ? | .
Cc1nc2ccccc2c(=O)n1-c1cc([N+](=O)[O-])cc([N+](=O)[O-])c1 | 1.8% | -24.1% | 1.7% | 1.12µM* | ?
O=c1c2ccccc2nc(/C=C/c2ccc([N+](=O)[O-])o2)n1-c1ccc(O)cc1 | -9.5% | -18.0% | 40.9% | -44.4% | -84.8*
CN1C(=O)CCS(=O)(=O)[C@@H]1c1ccc(Cl)cc1 | . | 11.3%[17 µM] | . | 12.2%[16.9 µM] | .
O=C(N/N=C/c1c(O)n(C2CCCCC2)c(=S)[nH]c1=O)c1ccccc1 | 3.6% | ? | -16.8% | 5.62µM* | -17.7
O=c1c2ccccc2nc(/C=C/c2cccc3ccccc23)n1-c1ccc(Cl)cc1 | . | . | 2.3% | . | .
CSc1nnc([C@@H](N)Cc2ccccc2)o1 | -3.1% | 0.3% | -0.8% | -2.1% | 7.9
O=[N+]([O-])c1ccc(NCc2ccccc2)c2nonc12 | -43.5% | -4.7% | 6.31µM* | -2.9% | -6.8
CC1=CC(O)C(O)C2(C)C1CC1OC(=O)C(O)C3C(C)C(O)C4(O)OCC13C42 (configuration not stated) | 8.3% | . | -4.8% | . | -6.8
CCN1C[C@@]2(COC)CCC(OC)[C@]34C5C[C@]6(O)[C@@H](OC)C[C@](OC(C)=O)(C([C@H](OC)C23)[C@H]14)C5[C@H]6OC(=O)c1ccc(OC)cc1 (some centres not stated) | . | -11.3% | . | -0.2% | .
COC1C(O)C(C)O[C@H](OC2CC[C@@]3(C=O)C4CC[C@]5(C)C(C6=CC(=O)OC6)CC[C@@]5(O)C4CC[C@@H]3C2)C1O (some centres not stated) | . | -2.0% | . | 12.5% | .
C[N+]1([O-])[C@@H]2CC[C@H]1CC(OC(=O)[C@@H](CO)c1ccccc1)C2 (some centres not stated) | . | 9.0%[17 µM] | . | -11.7%[16.9 µM] | .
CN1C(=O)/C(=C\c2ccc(Br)s2)C(=O)NC1=S | -16.9% | ? | 61.4% | ? | -12.5
O=C(O)C(Cl)Br (configuration not stated) | . | 1.3% | . | 8.5% | .
OC[C@H]1O[C@@H](n2cnc3cc(Cl)c(Cl)cc32)[C@H](O)[C@@H]1O | . | . | -15.4% | . | -21.0
O=C1SC(Cc2ccccc2)C(=O)N1c1ccccc1 (configuration not stated) | 7.94µM* | -20.4% | 0.7% | -3.6% | -12.5
CN(C)C(=O)Oc1ccc(OC(=O)N(C)C)cc1 | 25.3% | 2.1% | -2.9% | 28.4% | -16.8
CN(C)C(=O)Oc1ccc(OCc2nc3ccccc3[nH]2)cc1 | 18.2% | 11.2µM* | -4.1% | ? | ?
Fc1ccc(C(OCCN2CCCC2)c2ccc(F)cc2)cc1 | ? | -8.0% | 1.8% | -36.3% | -11.8
O=C(N/N=C/c1c(O)n(CCc2ccccc2)c(=O)[nH]c1=O)c1ccccc1 | -1.0% | -9.1% | 2.9% | 14.1µM* | -8.5
CC[C@@]1(O)C(=O)OCc2c1cc1n(c2=O)-c2cc3ccccc3nc2C1 | . | ? | . | 0.126µM* | .
Cc1cc(C)c(-n2c(O)c(/C=N/NC(=O)c3ccncc3)c(=O)[nH]c2=O)c(C)c1 | -0.9% | 6.8% | 12.1% | -22.5% | -1.1
N#CC(C#N)=NNc1cccc(Cl)c1 | . | 0.631µM* | . | 1.12µM* | .
Cc1cccc(-n2c(/C=C/c3ccc([N+](=O)[O-])o3)nc3ccccc3c2=O)c1 | -55.3% | ? | -4.9% | 19.3% | -88.1*
SMILES | Integrin act MD | VP16 counter | ERG-DNA inh | RORgamma inh | Giardia kill
CCN(N=O)C(N)=O | . | 4.5% | . | 17.0% | .
CC(C)c1ccc(-n2c(O)c(/C=N/NC(=O)c3ccncc3)c(=O)[nH]c2=O)cc1 | 21.0% | -0.8% | 0.2% | 21.7% | 0.7
CSCC[C@H](NC(=O)[C@H](CC(C)C)NC(=O)[C@@H](Cc1cnc[nH]1)NC(=O)[C@H](Cc1ccccc1)NC(=O)[C@@H](Cc1ccccc1)NC(=O)[C@@H](N)Cc1ccc(O)cc1)C(N)=O | . | -11.7% | . | 0.5% | .
CC/C(=N\NC(=O)c1ccccc1O)c1c(O)n(C2CCCCC2)c(=O)[nH]c1=O | -8.3% | 8.91µM* | -6.7% | 2.51µM* | 19.1
CCn1c(=O)oc2cc(NC(=O)CCl)ccc21 | -69.0% | ? | 4.5% | 11.2µM* | 10.3
CCOC(=O)CN1C(=O)CC(C[C@@H](O)C2C[C@@H](C)C[C@H](C)C2=O)CC1=O (some centres not stated) | . | 0.9% | . | -3.0% | .
O=C(Cn1cnc2ccccc2c1=O)NCC(=O)N1CCC2(CC1)OCCO2 | 5.9% | 6.8% | -0.8% | -22.9% | -14.2
CC(C)c1ccc(-n2c(O)c(/C=N/NC(=O)c3ccccc3O)c(=O)[nH]c2=S)cc1 | -13.6% | 4.47µM* | 5.3% | 0.316µM* | -12.9
Cc1ccc([N+](=O)[O-])cc1C | . | 8.6% | . | 13.5% | .
COc1ccc(-n2nc(C(=O)NCC(=O)N3CCC4(CC3)OCCO4)c3ccccc3c2=O)c(OC)c1 | -22.9% | 10µM* | -10.2% | 6.31µM* | -9.0
c1ccc(CCCN2CCN(CCOC(c3ccccc3)c3ccccc3)CC2)cc1 | . | ? | -18.2% | 31.6µM* | -8.7
O=c1[nH]c(=O)n(CCC2=CCCCC2)c(O)c1/C=N/Nc1ccccc1 | 3.8% | 20µM* | 10.7% | ? | 14.5
CC(=O)OC1CC(OC(C)=O)[C@]2(C)C(CC(OC(C)=O)[C@]3(C)C2CC[C@@]2(C)C(c4ccoc4)C[C@H]4O[C@]432)C1(C)C (some centres not stated) | . | -8.5% | . | ? | .
O=C(Cn1nc(-c2ccc(Cl)cc2)ccc1=O)N1CCC2(CC1)OCCO2 | 11.2µM* | -0.9%[10 µM] | 3.0% | -2.0% | -3.6
O=c1[nH]sc2cc(F)ccc12 | -41.4% | 2.82µM* | 7.9% | 2.24µM* | ?
Cc1ccc(OP(=O)(Oc2ccc(C)cc2)Oc2ccc(C)cc2)cc1 | . | -17.8% | . | 40.2% | .
[O]=[Sb]([OH])([OH])[c]1ccccc1 | . | . | . | . | -3.3
